BH1578 lux ind: quorum light induction in luxS cqsA deficient V. cholerae | 350,000 tested, 0.16% active | activation, % at 18.7 µM | V. cholerae BH1578 lux reporter, luminescence, 6 h; in the data active = activation mostly above about 9.7%, no sharp cut-off; inconclusive = no clear call, values can overlap the other calls; inactive = mostly below about 3.7%
BJeLR lethal: kills HRASV12-expressing BJeLR cells; inhibition, % (concentration not given with the values); 300,000 tested, 0.17% active; BJeLR (HRASV12) viability, CellTiter-Glo ATP luminescence, 48 h; in the data active = inhibition above about 50%; inconclusive = no clear call, values can overlap the other calls
MazF activator: increases E. coli MazEF RNase cleavage of RNA; P0AE70; FAM/BHQ RNA-DNA oligo cleavage fluorescence, 5 h; activation, % at 20 µM; 350,000 tested, 0.32% active; AID 504720; in the data active = activation above about 50%
Target sequence (P0AE70 whole entry, looked up): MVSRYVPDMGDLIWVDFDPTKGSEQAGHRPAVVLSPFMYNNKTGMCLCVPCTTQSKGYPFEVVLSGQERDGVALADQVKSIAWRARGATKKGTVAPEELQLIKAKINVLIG
3CLpro inhibitor: SARS-CoV 3CLpro protease inhibition | inhibition, % at 6 µM | 290,000 tested, 0.14% active | P0C6X7 | recombinant SARS-CoV 3CLpro, quenched FRET peptide cleavage | AID 1706; in the data active = inhibition above about 12%
VHR inh abs: DUSP3 (human) phosphatase inhibition; P51452; recombinant VHR phosphatase, pNPP absorbance; inhibition, % at 13.3 µM; 290,000 tested, 0.52% active; AID 1654; in the data active = inhibition above about 50%
Target sequence (P51452 whole entry, looked up): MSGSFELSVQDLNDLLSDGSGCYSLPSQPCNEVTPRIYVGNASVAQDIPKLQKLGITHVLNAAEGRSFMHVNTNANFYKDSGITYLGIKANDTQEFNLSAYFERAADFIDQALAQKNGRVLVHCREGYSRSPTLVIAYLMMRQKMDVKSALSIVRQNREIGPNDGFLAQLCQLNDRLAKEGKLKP
PfHsp40 yeast: rescue of PfHsp40-mediated yeast toxicity; S. cerevisiae expressing PfHsp40, growth rescue, ATP luminescence; growth rescue, % at 12.5 µM; 340,000 tested, 0.68% active; AID 504582; in the data active = growth rescue above about 28%, passing the limit was not always enough; inconclusive = no clear call, values can overlap the other calls;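 note: yeast W303a lacking pdr1 and pdr3 grown in galactose medium; growth measured after three days at 30 °C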
Of the large screens only hits and unclear results are named; the others gave an inactive call. A selection: hits, their analogues and other compounds. The true share with any hit is near 1.7%.

O=C(CN1C(=O)COc2ccccc21)NCC1CCCO1 (configuration not stated)	none
CCOC(=O)NCc1ccc2c(c1)cc(C)n2C	VHR inh abs 51
NC(=O)c1nsc(C(=O)N(Cc2cccnc2)C(C(=O)NCc2ccc(F)cc2)c2ccc(F)cc2)c1N (configuration not stated)	none
COc1cc(/C=C/[N+](=O)[O-])ccc1O	BJeLR lethal 72.5
COCCn1c(C)cc(C(=O)CN2C(=O)C(=O)N(CCC3=CCCCC3)C2=O)c1C	none (no result: BJeLR lethal, 3CLpro inhibitor, VHR inh abs, PfHsp40 yeast)
COc1ccc2nc(SCC(=O)Nc3cc(C)on3)c(C#N)cc2c1	none
Cc1ccccc1-n1c(C)cc(/C=C(\C#N)C(=O)NCC2CCCO2)c1C (configuration not stated)	PfHsp40 yeast 30
Cc1c(C2(O)CCCCC2)[nH]c2ccc(C(F)(F)F)cc12	PfHsp40 yeast 287 (no result: BJeLR lethal, 3CLpro inhibitor, VHR inh abs)
CC(C)c1ccc(/C=C(\c2nc3ccccc3[nH]2)S(=O)(=O)c2ccccc2)cc1	none
CC[C@@]1(O)C(=O)OCc2c1cc1n(c2=O)Cc2cc3c(NC(=O)CN)cccc3nc2-1	BJeLR lethal 93
CCOc1ccc(CN2CCNC(=O)C2CC(=O)NCCc2ccccn2)cc1 (configuration not stated)	none
COc1cccc(OCC(=O)Nc2cc(NC(=O)COc3cccc(OC)c3)cc(C(=O)O)c2)c1	BH1578 lux ind 42
C[C@]12C(=O)N(c3ccc(F)cc3)C(=O)N1[C@H]1c3ccccc3OC[C@@H]1[C@H]2c1ccccc1	PfHsp40 yeast 94 (no result: BJeLR lethal, 3CLpro inhibitor, VHR inh abs)
CCCOc1ccc(N2C(=O)CC(N3CCC(O)(c4cccc(C(F)(F)F)c4)CC3)C2=O)cc1 (configuration not stated)	PfHsp40 yeast 28.4
CCOC(=O)[C@@H]1[C@H]2COc3cc(OC)ccc3[C@@H]2N2C(=O)N(c3cccc(C)c3)C(=O)[C@]12C	PfHsp40 yeast 65 (no result: BJeLR lethal, 3CLpro inhibitor, VHR inh abs)
COc1ccc(NCc2nnc(SCC(=O)Nc3ccccc3)n2C)cc1	none
Cc1ccc(C(=O)N2CCN(c3ccc(NC(=O)Cc4ccccc4)cc3)CC2)cc1	none
CC(C)(C)c1cc(NC(=O)C2(C)CCN2C(=O)c2ccccc2CCc2ccccc2)no1 (configuration not stated)	none (no result: BJeLR lethal, MazF activator, 3CLpro inhibitor, VHR inh abs, PfHsp40 yeast)
O=c1c2ccccc2c(C=NCc2ccccn2)c(O)n1-c1ccccc1	MazF activator 162
Cc1ccccc1NC(C)C(=O)N/N=C/c1ccccc1OCc1cccc(Br)c1 (configuration not stated)	PfHsp40 yeast 35.2
Cc1ccc(/C=C/C(=O)O)cc1S(=O)(=O)NC1CCS(=O)(=O)C1 (configuration not stated)	none
CCc1ccc(CCC(=O)Nc2ncc(Cc3ccccc3Cl)s2)o1	BJeLR lethal 57, VHR inh abs 60
NNC(=O)c1ccc2nc(-c3ccc(Br)cc3)cn2c1	PfHsp40 yeast 71
c1ccc(-c2ncc(-c3ccn[nH]3)s2)cc1	PfHsp40 yeast 65
CC(=O)Oc1cccc2c1C(=O)c1c(OC(C)=O)cc(C(=O)O)cc1C2=O	MazF activator 257
CCSc1nnc(NC(=O)c2cccc(S(=O)(=O)N(C)c3ccccc3)c2)s1	PfHsp40 yeast 29.8
CCn1c(=O)c(-c2cc(=O)[nH][nH]2)c(O)c2ccccc21	PfHsp40 yeast 97
O=C(CNc1cccc(F)c1)N1CCc2ccccc2C1	none
O=[N+]([O-])c1cc(Cl)c(O)c2ncccc12	none
COc1ccc(N2CCN(C(=O)COC(=O)COc3ccc(C#N)cc3)CC2)cc1	none (no result: 3CLpro inhibitor, VHR inh abs)
O=[N+]([O-])c1ccc(N2CCN(C(=S)Nc3cccc(F)c3)CC2)cc1	VHR inh abs 50
CC[n+]1c(/C=C/C=C/N(C(C)=O)c2ccccc2)sc2ccccc21	MazF activator 154
COc1ccc2cc3c(N)c(C(=O)NCc4ccco4)sc3nc2c1	MazF activator 67
NC(=O)NC(=O)C(Nc1ccc(N2CCCCC2)cc1)c1ccccc1 (configuration not stated)	none
CCCNC(=O)C1(C)CCCN(C(=O)c2ccccc2OC)C1 (configuration not stated)	none (no result: BJeLR lethal, MazF activator, 3CLpro inhibitor, VHR inh abs, PfHsp40 yeast)
CCCCn1c(N)c(N(Cc2ccccc2OC)C(=O)C(C)Oc2cccc(Cl)c2)c(=O)[nH]c1=O (configuration not stated)	none (no result: BJeLR lethal, 3CLpro inhibitor, VHR inh abs, PfHsp40 yeast)
O=C(NCC1CCCO1)c1cc(S(=O)(=O)N2CCCC2)c(Cl)cc1Cl (configuration not stated)	none
O=C(N/N=C/c1c(O)n(Cc2ccc(F)cc2)c(=O)[nH]c1=O)c1ccccc1O	PfHsp40 yeast 55
Cc1ccc(S(=O)(=O)N2CCOC23CCN(C(=O)c2cc(Cl)ccc2Cl)CC3)cc1	PfHsp40 yeast 91
N#C/C(=C/c1ccc(N2CCOCC2)o1)c1nc2ccccc2[nH]1	MazF activator 428, VHR inh abs 53 (no result: BJeLR lethal)
O=C(CNC(=O)c1ccccc1)NCC(O)c1ccc([N+](=O)[O-])cc1 (configuration not stated)	none
COc1ccc(C)cc1/C=C/C(=O)N1CCN(S(=O)(=O)c2cccs2)CC1	none (no result: BJeLR lethal, 3CLpro inhibitor, VHR inh abs, PfHsp40 yeast)
COc1ccccc1/C=C1\SC(=O)N(CCC(=O)NCCCn2ccnc2)C1=O	BJeLR lethal 82.6
O=C(CN1C(=O)COc2ccc(Cl)cc21)NCC1CCCO1 (configuration not stated)	VHR inh abs 53.5
O=c1c(Br)ccc(Br)cc1Br	PfHsp40 yeast 77 (no result: BJeLR lethal, 3CLpro inhibitor, VHR inh abs)
CC(NC(=O)c1ccc([N+](=O)[O-])o1)C12CC3CC(CC(C3)C1)C2 (configuration not stated)	none
Nc1nonc1-n1nnc(C(=O)N/N=C/c2ccc(Cl)cc2Cl)c1CN1CCOCC1	MazF activator 124
CCC(SC1=N/C(=C/c2ccccc2)C(=O)N1c1ccccc1)C(=O)Nc1cc(C)on1 (configuration not stated)	none
CCCCCCC(Cl)(Cn1ccnc1)c1ccccc1 (configuration not stated)	PfHsp40 yeast 255.1 (no result: 3CLpro inhibitor, VHR inh abs)
c1cc(-c2cc3nc(NC4CCCCC4)ccn3n2)ccc1OCCN1CCOCC1	none (no result: BJeLR lethal, MazF activator, 3CLpro inhibitor, VHR inh abs, PfHsp40 yeast)
O=C(Nc1ccc(Cl)cc1)Nc1ccccc1C(=O)O	VHR inh abs 57
CCOC(=O)/C(=C/C=C1\Sc2cc(OCC)c(OCC)cc2N1CC)C(C)=O	none
Cc1ccccc1CNC(=O)c1ccc2nc(N3CCOCC3)sc2c1	none
CCCc1cc(C(=O)OCC(=O)NCCc2ccccc2)sc1C	none (no result: BJeLR lethal, 3CLpro inhibitor, VHR inh abs, PfHsp40 yeast)
CCN1/C(=C/c2ccc3cc(C)ccc3[n+]2C)Sc2ccc3sccc3c21	PfHsp40 yeast 153 (no result: BJeLR lethal)
CC(=O)c1cccc(NC(=O)CCCCCn2nnc3ccccc3c2=O)c1	none
CCCN(Cc1cc2cc(C)ccc2[nH]c1=O)C(=O)c1cccc(OC)c1	none
O=C(N/N=C/c1c(O)n(Cc2ccccc2)c(=O)[nH]c1=O)c1ccccc1O	PfHsp40 yeast 97
Cc1ccc2nc(SCC(=O)Nc3ccc4sc(C)nc4c3)c(C#N)cc2c1	MazF activator 168
CC(C)CC(NC(=O)C1CCC(C)CC1)C(=O)NCCN1CCOCC1 (configuration not stated)	none
Cc1cc(C)cc(OCC(=O)OC/C(O)=C(\C#N)c2nc3ccccc3[nH]2)c1	PfHsp40 yeast 28.4
NC(=O)N/N=C/c1ccc(-c2ccc([N+](=O)[O-])cc2)o1	none

Screening results: PubChem, several laboratories
